# Results reported in the supplement of paper PMC4166925.
# ± gives the standard deviation of the averaged measurements. The full ranking holds about 33,000 sequences; the median of “E-score (dimensionless, -0.5 to 0.5)” is about -0.049, and the highest 2% start at about 0.37. This is one part of a sample in which the highest values are shown more often than they occur.
# System: T1, PmTbr T-box DNA-binding domain (GST fusion)
# T1 sequence: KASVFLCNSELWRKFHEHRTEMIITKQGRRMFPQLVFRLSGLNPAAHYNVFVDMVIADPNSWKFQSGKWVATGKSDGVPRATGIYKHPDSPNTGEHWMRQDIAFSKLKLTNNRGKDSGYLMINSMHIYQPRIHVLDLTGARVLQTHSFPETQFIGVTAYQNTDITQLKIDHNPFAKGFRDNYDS
# Assay: PBM E-score of 8-mer (E-score (dimensionless, -0.5 to 0.5)); Tbr is Tbrain of the sea star Patiria miniata (Pm) or the sea urchin Strongylocentrotus purpuratus (Sp); higher = stronger binding preference
# Conditions: the construct has about 5 more residues each side
# Description: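 Universal protein-binding microarray (Agilent AMADID 016060, 60-bp probes with a 35-bp variable region) incubated with 200 nM GST-fused Patiria miniata Tbr T-box DNA-binding domain (residues 272-466) in PBS pH 7.5. Scored for every ungapped 8-mer (given with its reverse complement) by the Universal PBM Analysis Suite as E-score (modified Wilcoxon-Mann-Whitney enrichment, range -0.5 to 0.5; >0.45 counts as bound) and Z-score of median probe intensity. Two replicate arrays (datasets 1 and 2).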
# 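Further: 200 nM protein in PBS on universal arrays averaged over duplicate arrays.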
row,Sequence,PBM E-score of 8-mer
1,AAAGTGAC,0.392 ± 0.012
2,CCACCACG,-0.00839 ± 0.13
3,ATAGCCAA,-0.2 ± 0.05
4,TGGTGACA,0.409 ± 0.01
5,AACACGTA,0.34 ± 0.024
6,GACACGTC,0.373 ± 0.021
7,GGTGTCTA,0.376 ± 0.007
8,CCTTGCGA,0.243 ± 0.012
9,ATCGAACA,-0.0797 ± 0.051
10,GAAGGACA,-0.0775 ± 0.028
11,GCATCTGA,-0.0824 ± 0.1
12,ACACGTTC,0.337 ± 0.013
13,AAGATCTC,0.061 ± 0.054
14,GTGTGCCA,0.237 ± 0.025
15,TGTCAACA,0.378 ± 0.0046
16,CGGCCTAA,-0.0861 ± 0.036
17,AGGGTGGC,0.191 ± 0.011
18,AACCTAGC,0.088 ± 0.041
19,GAGACAGC,0.0107 ± 0.051
20,AATCGCGT,0.169 ± 0.035
21,CGGTGACG,0.179 ± 0.047
22,AACAGCCC,-0.015 ± 0.027
23,CACCTACC,0.413 ± 0.015
24,AGTTGGCG,0.229 ± 0.039
25,GGCGAGAA,0.339 ± 0.005

row,Sequence,PBM E-score of 8-mer
1,CGGTAAAG,-0.102 ± 0.037
2,ATGGTGCC,0.193 ± 0.051
3,CTGTGAAC,0.356 ± 0.0043
4,ACAGACAT,0.0773 ± 0.016
5,AATGACGG,-0.0819 ± 0.0024
6,AGTGTTAC,0.3946 ± 0.0021
7,GATCGCGC,0.289 ± 0.018
8,CTCTCACC,0.383 ± 0.0077
9,CTTAGCAC,0.4 ± 0.0047
10,CCCCTTCG,-0.126 ± 0.029
11,ATATAGCG,0.0197 ± 0.053
12,GCCAACAC,0.354 ± 0.0042
13,CGTACCCC,-0.186 ± 0.063
14,GATGACAA,0.202 ± 0.017
15,AGGAGGTC,-0.247 ± 0.02
16,AATTAAGG,-0.152 ± 0.064
17,ATCACCAG,-0.0506 ± 0.043
18,CGGTGGTA,-0.00583 ± 0.042
19,ATATACGG,-0.038 ± 0.039
20,ATAGCTAG,-0.0742 ± 0.12
21,ACTGGCAC,0.264 ± 0.015
22,AGCGCGAC,0.242 ± 0.003
23,CGTTATCC,-0.058 ± 0.009
24,AGGATCAT,-0.151 ± 0.0099
25,AGTTGACC,-0.231 ± 0.009

row,Sequence,PBM E-score of 8-mer
1,AGTTCACA,0.395 ± 0.0064
2,GCCATAGA,-0.0661 ± 0.067
3,GCTGACTA,-0.0402 ± 0.059
4,GATAGCCA,-0.257 ± 0.028
5,ATGTGCTA,0.396 ± 0.0083
6,TACACATA,0.115 ± 0.032
7,CTAGGTCA,0.00648 ± 0.021
8,AGTGTGAT,0.463 ± 0.0063
9,TCTATCCA,-0.354 ± 0.0079
10,AAGGCCGA,-0.191 ± 0.09
11,AGTAGGTA,-0.0493 ± 0.079
12,AGGCGCGC,0.152 ± 0.021
13,TACACTCA,-0.0251 ± 0.036
14,AAATGTGG,0.0797 ± 0.052
15,GATCACGC,0.287 ± 0.017
16,CTTTGCGA,0.0629 ± 0.022
17,GTGCTAAC,0.453 ± 0.0072
18,CCTAGCAA,0.128 ± 0.069
19,AAATAACC,0.0174 ± 0.057
20,AGGCTCTG,-0.0891 ± 0.012
21,CTGCTAAA,0.21 ± 0.071
22,TGTGACAA,0.42 ± 0.028
23,CTGCGAAA,0.368 ± 0.0074
24,ATCGTCAA,0.0469 ± 0.0067
25,GCTCACAA,0.132 ± 0.037

row,Sequence,PBM E-score of 8-mer
1,GGACACCC,0.242 ± 0.037
2,GCCACTTA,0.232 ± 0.021
3,ACCGCAGA,-0.332 ± 0.019
4,AAAACCTA,-0.209 ± 0.086
5,ATTCTTTG,-0.109 ± 0.048
6,GACACATA,0.322 ± 0.038
7,GGGTGGGA,0.237 ± 0.011
8,ATGTCACA,0.375 ± 0.013
9,AAAAGCGG,-0.261 ± 0.1
10,CGGCGAAA,-0.1403 ± 0.00085
11,CAATAGTG,0.127 ± 0.061
12,ATCGCGAG,0.249 ± 0.0038
13,GAGGTGCC,0.409 ± 0.03
14,AGATTTTC,0.0361 ± 0.063
15,AGGTGACG,0.4629 ± 0.0014
16,ACCCACGG,-0.132 ± 0.022
17,AGAGAAAG,0.0684 ± 0.065
18,GTGTTGGA,0.382 ± 0.0051
19,ATCGCAGG,0.0806 ± 0.064
20,CAGTGAGA,0.181 ± 0.028
21,AGAGGTGG,0.316 ± 0.0057
22,AGCAAACA,0.0237 ± 0.023
23,GCACCCTA,0.133 ± 0.089
24,ACACTTGA,0.369 ± 0.029
25,CAAGGTGG,0.323 ± 0.03

row,Sequence,PBM E-score of 8-mer
1,GGGTTCGA,-0.0834 ± 0.013
2,CTTTCACC,0.14 ± 0.034
3,ATTCGCAA,0.298 ± 0.027
4,AATGAGGG,-0.21 ± 0.035
5,TCAGTCGA,-0.0383 ± 0.035
6,CTCACGCA,0.306 ± 0.019
7,AGGCTTGG,-0.2 ± 0.011
8,CAAGGTTC,0.0603 ± 0.055
9,AAACCTTA,-0.0234 ± 0.053
10,ACTACGTA,-0.156 ± 0.012
11,CCCAGGTA,-0.102 ± 0.03
12,CCTAAGTC,-0.0839 ± 0.0091
13,ACGTGTTA,0.442 ± 0.015
14,AGGCAGCG,-0.0107 ± 0.078
15,GCTTGGTA,-0.112 ± 0.032
16,AGGTGTGG,0.483 ± 0.0024
17,CCACTGCC,-0.17 ± 0.095
18,CACCTAGA,0.324 ± 0.028
19,AGGTGTCC,0.45 ± 0.0092
20,TGCGCGAA,0.307 ± 0.017
21,TCTTCACA,0.377 ± 0.015
22,CTCTCACA,0.3481 ± 0.0026
23,CAGTGCGA,0.386 ± 0.019
24,ATGCGATC,-0.0333 ± 0.042
25,AAATAGGG,-0.0426 ± 0.12

row,Sequence,PBM E-score of 8-mer
1,ACACCCCG,0.397 ± 0.029
2,CTCCTGCC,-0.0358 ± 0.0023
3,CTCCATTC,-0.243 ± 0.042
4,AACTTGTC,0.34353 ± 0.00012
5,ATTTCGAG,0.09258 ± 0.00026
6,CACAGCGA,0.0526 ± 0.053
7,TTAGCAAA,0.173 ± 0.064
8,CACACCTG,0.478 ± 0.0049
9,GCGTGAAC,0.405 ± 0.021
10,ACAGTGTG,0.324 ± 0.025
11,AGTGTCGA,0.4188 ± 0.0041
12,CCCACACA,0.17 ± 0.0076
13,ACCCCCTC,-0.00817 ± 0.062
14,GCACAGCC,-0.192 ± 0.031
15,GGAGGTGA,0.4036 ± 0.0026
16,CCGACACC,0.448 ± 0.018
17,AGATGTTC,0.0612 ± 0.07
18,ATACCTTA,0.0857 ± 0.093
19,CTAGTCAC,0.0813 ± 0.05
20,CTGTCAAG,0.2006 ± 0.0012
21,CTTGACAA,0.328 ± 0.0034
22,ATAAACGG,-0.131 ± 0.087
23,CTGTCAGA,0.211 ± 0.014
24,GGCTGGAA,-0.127 ± 0.064
25,CGGTGTTC,-0.0289 ± 0.062

row,Sequence,PBM E-score of 8-mer
1,ACACATTC,0.387 ± 0.016
2,AATTCACG,0.365 ± 0.0071
3,AGGGTATG,-0.218 ± 0.032
4,CAAGGTCA,0.0991 ± 0.0032
5,GCCACTAA,0.153 ± 0.019
6,GCTGTTAA,0.199 ± 0.089
7,AGTGGCAC,0.334 ± 0.008
8,ATAACACC,0.465 ± 0.0066
9,GTCGACAC,0.406 ± 0.013
10,GTCCCCTA,-0.175 ± 0.076
11,CGTCGACA,0.26 ± 0.031
12,AAGTGTCT,0.329 ± 0.022
13,GTACCTAA,-0.248 ± 0.013
14,AAAGTGAA,-0.00138 ± 0.15
15,CTCGCGCA,0.191 ± 0.024
16,AGAACGAG,-0.0902 ± 0.0033
17,ACAAGGTA,-0.0243 ± 0.03
18,CACACCCC,0.416 ± 0.013
19,CTCCCCAA,-0.12 ± 0.0034
20,ACACCCTC,0.429 ± 0.0062
21,CTTAACCC,-0.0938 ± 0.018
22,GTCATCAC,0.2787 ± 0.00098
23,CGGTGATA,0.187 ± 0.0068
24,ATAGTGTA,0.0192 ± 0.0016
